ADAM10 inh = human ADAM10 inhibitors, primary screen, biochemical, QFRET, HTS | inhibition, % at 7 µM | recombinant ADAM10, EDANS/DABCYL FRET peptide cleavage, 3 h | 370,000 tested, 0.62% active | AID 720582, 2013;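 active means inhibition above a per-campaign cutoff equal to the mean of compounds falling between control-based bounds plus 3 SD, cut at about 20% in these data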;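 further: 0% = DMSO wells while the 100% control is not disclosed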
FAS TE block = FAS thioesterase domain inhibitors, primary screen, biochemical, fluorescence intensity, uHTS; 360,000 tested, 0.67% active; recombinant FAS-TE, OMFH fluorogenic substrate, fluorescence endpoint; inhibition, % at 15 µM;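 active means compounds whose normalised, plate-corrected inhibition of enzyme fluorescence in the single-dose primary screen is 50% or more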;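 further: 0% = DMSO with enzyme and 100% = substrate without enzyme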
ADAM17 inh = ADAM17 inhibitors, primary screen, biochemical, QFRET. Disintegrin and metalloproteinase domain-containing protein 17 (Homo sapiens), P78536. recombinant ADAM17, EDANS/DABCYL FRET peptide cleavage. inhibition, % at 6.95 µM. 370,000 tested, 0.83% active. AID 720648, 2013;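 active means inhibition above the mean of compounds lying between control limits plus 3 SD, set per campaign, cut at about 8.5% in these data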;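 further: 0% = DMSO-only wells as the low control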
Target sequence (P78536 215-824 limits assumed): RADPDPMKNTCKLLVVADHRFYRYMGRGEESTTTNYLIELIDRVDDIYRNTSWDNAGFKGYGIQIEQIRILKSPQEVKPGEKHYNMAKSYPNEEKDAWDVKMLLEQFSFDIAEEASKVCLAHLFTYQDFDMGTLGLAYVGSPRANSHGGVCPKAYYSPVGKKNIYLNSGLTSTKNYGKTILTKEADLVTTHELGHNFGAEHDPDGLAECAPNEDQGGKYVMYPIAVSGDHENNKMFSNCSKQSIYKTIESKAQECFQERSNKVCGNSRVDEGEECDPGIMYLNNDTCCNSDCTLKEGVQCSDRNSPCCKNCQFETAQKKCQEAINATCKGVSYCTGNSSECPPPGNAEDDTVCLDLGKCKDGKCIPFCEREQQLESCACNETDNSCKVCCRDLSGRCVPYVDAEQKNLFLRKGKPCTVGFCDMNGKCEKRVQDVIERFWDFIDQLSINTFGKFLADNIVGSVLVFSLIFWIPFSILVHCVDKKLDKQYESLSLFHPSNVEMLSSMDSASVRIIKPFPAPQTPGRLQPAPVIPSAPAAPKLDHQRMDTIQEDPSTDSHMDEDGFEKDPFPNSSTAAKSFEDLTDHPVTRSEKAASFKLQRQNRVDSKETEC
aDG glyco up = activators of alpha-DG glycosylation, primary screen, uHTS, Pro5-aDG cells, AlphaScreen | alpha-DG glycosylation AlphaScreen (IIH6); 0% Pro5, 100% B10-LARGE cell signal | activation, % at 10 µM | 360,000 tested, 0.22% active | AID 624168, 2012;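 active means activation of at least 8% versus controls, or a plate z-score of at least 8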;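 further: Pro5 are CHO cells carrying HIG-tagged alpha-DG that lacks glycosylation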
GRIN3A LBD mod = binders of NR3A ligand-binding domain, primary screen, biophysical, differential scanning fluorimetry, uHTS; Glutamate receptor ionotropic, NMDA 3A (GRIN3A) ligand-binding domain; Tm shift relative to glycine control, % at 25 µM; AID 1259313, 2017; NR3A LBD differential scanning fluorimetry, Tm shift; 0% = protein alone, 100% = glycine-bound protein; 340,000 tested, 2.5% active;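 active means melting temperature shift of at least 10% of the positive control shift, at one fixed dose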
FAS-TE conf = FAS thioesterase domain inhibitors, confirmation, biochemical, fluorescence intensity, single concentration. shares compounds with FAS TE block. recombinant FAS-TE, OMFH fluorogenic substrate. inhibition, % at 15 µM. 2,300 tested, 45% active;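 active means compounds inhibiting the enzyme by at least 50% at 15 µM in any one of the replicates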;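 further: 0% = enzyme with DMSO only and 100% = wells lacking enzyme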
* marks the source's active call; other numbers are inactive results; x = not tested or not shown; ! = not active in a repeat. The list is not random: actives were taken first. Their share in the collection is about 4%.

SMILES	ADAM10 inh	FAS TE block	ADAM17 inh	aDG glyco up	GRIN3A LBD mod	FAS-TE conf
N#Cc1cc(NC2CCCC2)c([N+](=O)[O-])cc1C#N	-12.6	53.9*	-4.0	0.2	5.4	21.8
O=C(O)c1cnn(-c2ccccc2)c1-n1cccc1	-1.8	-6.4	1.0	0.1	-0.4	x
CC(C)(C)NC(=O)/C(=C\C=C\c1ccccc1)NC(=O)c1ccc([N+](=O)[O-])cc1	6.4	77.7*	0.3	0.1	14.7*	89.4*
CCOc1ccc(N/C(N)=N/c2nc(CSc3nnc(C)s3)cc(=O)[nH]2)cc1	1.5	-5.6	-6.3	0.0	-2.9	x
COc1cc(OC)c2c(-c3ccccc3)cc(=O)oc2c1C(CC(=O)N1CCN(c2ccccc2)CC1)c1ccc(N(C)C)cc1 (configuration not stated)	10.9	69.5*	1.0	-0.6	0.2	14.4
CC(C)(C)c1ccc(OCCC(=O)OCC(=O)NCc2ccccc2)cc1	7.8	64.7*	3.3	0.0	1.7	66.7*
CC(C)c1ccc(/C=N/Nc2cc(N3CCOCC3)nc(N3CCOCC3)n2)cc1	2.3	89.0*	2.4	0.1	-8.2	90.3*
CC(C)n1nccc1N(Cc1ccc(Br)cc1)S(=O)(=O)c1ccccc1	14.8	24.6	2.7	0.1	-1.2	x
CC(NC(=O)COC(=O)c1cc([N+](=O)[O-])ccc1N1CCOCC1)c1ccccc1 (configuration not stated)	1.2	73.4*	4.3	-0.2	0.7	84.5*
CC(=O)Nc1cccc(NC(=O)c2cc3ccccc3o2)c1	6.8	-3.6	3.7	0.8	5.7	x
Cc1ccc2c(C)nc(N/C(N)=N/S(=O)(=O)c3ccc([N+](=O)[O-])cc3)nc2c1	11.7	52.2*	-2.1	4.3	-1.3	58.4*
Cn1cc([N+](=O)[O-])c(C(=O)Nc2cc(Oc3ccccc3)cc([N+](=O)[O-])c2)n1	4.1	18.7	1.5	-0.1	9.0	x
C[C@@H]1CN([C@H](C)CO)C(=O)c2cccc(NC(=O)NC3CCCCC3)c2O[C@@H]1CN(C)C(=O)Nc1ccc(C(F)(F)F)cc1	x	76.9*	x	0.1	5.0	70.0*
CN1CCN(C(=O)c2cnn(-c3ccccc3)c2NC(=O)c2ccccc2Br)CC1	10.1	-7.2	-0.1	-0.1	-2.0	x
O=C(Nc1ccc(Cc2ccncc2)cc1)c1cccc([N+](=O)[O-])c1	8.2	66.5*	2.9	1.6	-2.4	70.2*
O=C(c1ccccc1)c1nn(-c2ccc(Cl)cc2)c(=O)cc1C(F)(F)F	0.8	23.3	-1.8	-0.7	-0.9	x
O=C(Nc1cc(Oc2ccc(Cl)cc2)cc([N+](=O)[O-])c1)c1ccco1	-0.1	56.4*	2.3	0.0	21.5*	45.1
O=C(NC(NC(=S)Nc1c(Cl)cccc1Cl)C(Cl)(Cl)Cl)c1cccc([N+](=O)[O-])c1 (configuration not stated)	2.7	54.7*	1.6	3.6	9.2	7.0
CCN1CCN(C(=O)CCN2C(=O)c3ccccc3S2(=O)=O)CC1	-10.7	-6.6	-0.9	0.0	-0.5	x
O=C(COC(=O)C1COc2ccccc2O1)Nc1ccc(Cl)cc1 (configuration not stated)	10.4	-4.7	-0.3	-0.2	-5.2	x
O=[N+]([O-])c1cccc(NC(=S)NCCc2ccccc2)c1	4.5	65.4*	5.6	1.6	32.6*	56.5*
Cc1cc(C)c2c(=O)n3c(nc2c1)C(Cc1ccccc1)NC(=O)c1cc2ccccc2cc1-3 (configuration not stated)	-1.6	86.3*	-1.5	-0.1	x	5.0
CCOc1ccc(C(=O)OC(C)CN2CCCCC2)cc1 (configuration not stated)	-2.3	-5.7	-3.3	0.2	1.6	x
CCCC1NC(=O)c2cc3ccccc3cc2-n2c1nc1cc(Cl)ccc1c2=O (configuration not stated)	4.0	73.2*	0.2	-0.2	x	35.3
COc1cc(CC(=O)OCC(=O)Nc2ccc3c(c2)OCO3)cc(OC)c1OC	-0.5	3.2	-6.6	0.0	-1.2	x
SMILES	ADAM10 inh	FAS TE block	ADAM17 inh	aDG glyco up	GRIN3A LBD mod	FAS-TE conf
O=C(COc1ccc(S(=O)(=O)N2CCCCC2)cc1)Nc1ccccc1F	-7.2	52.3*	0.1	0.2	3.7	54.8*
Cc1cccc(N2C(=O)N3[C@H](c4ccc(F)cc4)[C@@H]4C(=O)N(C5CCCCC5)C(=O)[C@@H]4[C@]3(Cc3ccc(Cl)cc3)C2=O)c1	4.6	92.7*	-2.6	0.7	-0.4	20.7
O=C(COC(=O)c1cc([N+](=O)[O-])ccc1Cl)NCCc1ccccc1	-13.1	76.1*	1.3	0.0	1.2	83.4*
CC(=O)OCCN(C)c1cc(SC(C)C)c2nonc2c1[N+](=O)[O-]	3.6	14.2	-1.2	-0.3	2.1	x
Cc1noc(C)c1NC(=O)Nc1cccc2c1O[C@H](CN(C)C(=O)NC1CCCCC1)[C@@H](C)CN([C@H](C)CO)C2=O	-0.1	76.7*	-2.6	0.0	0.1	83.8*
Nc1nc(-c2ccc3c(c2)OCCO3)c(CC(=O)O)s1	-10.1	-3.3	-7.6	0.0	0.5	x
O=C1NC(Cc2ccccc2)c2nc3ccc(F)cc3c(=O)n2-c2cc3ccccc3cc21 (configuration not stated)	4.9	79.5*	1.3	-0.4	x	29.1
Cc1ccccc1C1C(=O)c2ccccc2C1=O	5.9	-3.6	-1.6	0.0	-2.5	x
CCN=c1scc(-c2ccccc2)n1/N=C/c1ccccn1	x	33.6	x	1.4	-5.1	x
COc1ccc(NS(=O)(=O)c2cc3c4c(c2)C(C)C(=O)N4CCC3)cc1 (configuration not stated)	-4.1	-1.9	-3.1	-0.1	4.8	x
CCc1ccc(OCC(=O)N/N=C/c2cc([N+](=O)[O-])ccc2N2CCOCC2)cc1	-0.4	73.0*	1.8	0.1	-9.3	24.3
COc1ccc(N2CCN(C(=O)CSc3ccc([N+](=O)[O-])cc3)CC2)cc1	-1.3	60.1*	-1.8	-0.1	-1.1	33.4*
COc1ccc2c(C(=O)NCc3ccc4c(c3)OCO4)c(-c3ccc(S(C)(=O)=O)cc3)sc2c1	-104.4	-4.8	-26.6	-0.4	-3.4	x
Cc1ccc(NC(=O)c2ccc(S(=O)(=O)N3CC(C)CC(C)C3)cc2)cc1S(=O)(=O)N1CCOCC1 (configuration not stated)	-8.2	50.1*	1.9	0.7	-0.2	7.4
COCCN(C(=O)COC(=O)CCC(=O)c1ccc(C)cc1)c1c(N)n(Cc2ccccc2)c(=O)[nH]c1=O	-6.8	-1.0	2.9	0.2	1.8	x
Cn1ncc2c(Nc3ccc(-c4ccccc4)cc3)ncnc21	-21.8	15.4	-7.5	1.6	3.6	x

Compound activity (PubChem BioAssay)
